# Measurements: PubChem BioAssay AID463173 (ICCB-Longwood Screening Facility, Harvard Medical School, 2010)
# The campaign covered roughly 52,000 compounds. About 4,300 (8.3%) were called active. Many of the other results were omitted from the sample, so actives are more common in it than they were. A number with no mark means an inactive call. Cut-off read from the data, not from the text of the source: active = survival mostly below about 52% (no sharp cut-off); inactive = mostly above about 56%.
# Tested on: DeltatarO mutant
# Assay: S. aureus survival, RN4220 and DeltatarO strains – OD600, teichoic acid synthesis inhibitors, primary screen (AID 463173)
# Settings: S. aureus RN4220 wild type/DeltatarO growth, OD600, 18 h, hits give low values, screened at 18.75 µg/mL (by protocol)
row,SMILES,survival
1,O=C(N/C(=C\c1ccc(F)cc1)C(=O)N1CCOCC1)c1ccccc1,98%
2,Cc1cccc(OC(=O)c2cc(-c3ccc(C)c(C)c3)on2)c1,-2% (active)
3,COC(=O)c1ccc2c(=O)n(CCCCCC(=O)N3CCN(c4cc(Cl)ccc4C)CC3)c(=O)[nH]c2c1,129%
4,CSc1nc(NC(N)=S)nc(NC(C)C)n1,76%
5,CCC(Oc1ccc(F)cc1)C(=O)Nc1cc(-c2ccc(C)cc2)no1 (configuration not stated),54%
6,CCCn1c2ccccc2c2cnn(CC(=O)NCc3ccccc3Cl)c(=O)c21,108%
7,CCCS(=O)(=O)NCCc1sc2nc(-c3ccc(Cl)cc3)nn2c1C,70%
8,Cc1ccc(C(=O)Nc2c(C(=O)Nc3ccc(C)c(C)c3)sc3nc(C)cc(C)c23)cc1,54%
9,COc1ccc(CCNC(=O)CCc2c(C)nc3c4cccnc4nn3c2C)cc1OC,87%
10,CC(C)CN(CC(C)C)CC(O)Cn1cc(/C=C/C(=O)c2ccccc2)c2ccccc21 (configuration not stated),38% (active)
11,CC(=O)Nc1ccc(NC(=O)c2ccc3c(c2)CCN3S(=O)(=O)c2ccc(Cl)cc2)cc1,113%
12,CCOC(=O)c1[nH]c2ccccc2c1NC(=O)c1ccc(OC)c(OC)c1,131%
13,COc1ccc(NC(=O)CSc2nc3ccccc3nc2N2CCC(C)CC2)cc1,45%
14,COC(=O)c1ccc(NC(=O)CSc2n[nH]c(CC(C)C)n2)cc1,36% (active)
15,COc1ccc(CC(=O)NC2CCN(CC(=O)c3ccc(F)cc3)CC2)cc1OC,108%
16,O=C(NCc1ccccc1Cl)c1c2c(nc3ccccc13)C(=O)N(C1CCCCC1)C2,92%
17,COc1ccc(-c2c(C)nn3c(-c4ccccc4)cc(-c4ccccc4)nc23)cc1OC,96%
18,Cc1cccc(-c2nc(CN3CCCC(C(=O)N4CCN(c5cc(Cl)ccc5C)CC4)C3)c(C)o2)c1 (configuration not stated),68%
19,COC(=O)c1cc(OC)c(OC)cc1NC(=O)c1ccc2c(c1)CCN2S(=O)(=O)c1ccccc1,66%

row,SMILES,survival
1,CCc1ccc(-c2cn3c(n2)sc2cc(C(=O)NCCCc4ccccc4)ccc23)cc1,70%
2,Cc1ccc(CNCc2ccc3c(c2)n(C)c(=O)n3C)cc1,92%
3,CC1CCCN(Cc2c(O)ccc3c(=O)c(-c4ccc(Cl)cc4)c(C(F)(F)F)oc23)C1 (configuration not stated),46% (active)
4,CC1=NN(c2ccc(N)cc2)C(=O)C1,107%
5,CCCCOc1ccc(CSCCN=C(N)N)cc1,1% (active)
6,O=C(CSc1oc(-c2ccco2)nc1S(=O)(=O)c1ccc(Br)cc1)c1ccc(Cl)cc1,52%
7,Oc1ccccc1Nc1nc(-c2ccccc2)c2cc(Cl)ccc2n1,71%
8,CCc1ccc(S(=O)(=O)Nc2ccc3c(c2)n(C)c(=O)c(=O)n3C)cc1,79%
9,CCC1=NN(C(=O)Cc2ccccc2)C(O)(c2ccccc2)C1 (configuration not stated),77%
10,Cc1cccc(N2CCn3c2nc2c3c(=O)n(CCCc3ccccc3)c(=O)n2C)c1,76%
11,Cc1cc(-c2ccc(C)c(S(=O)(=O)NCCc3ccccc3)c2)on1,80%
12,CN(C)c1ccc(NC(=O)CSc2nc(-c3ccco3)cc(C(F)(F)F)n2)cc1,65%
13,CC(=O)Nc1c(C)nn(-c2ccccc2)c1N1CCC(C(=O)NCc2cccc(Cl)c2)CC1,84%
14,CCCc1nc2sc3c(N4CCC(C)CC4)ncnc3c2c2c1CCCC2,61%
15,CCn1c(=O)c2cc(C(=O)N(CCN(C)C)Cc3ccccc3)sc2c2ccccc21,77%
16,O=C(NCCn1cc(SCc2ccc(C(F)(F)F)cc2)c2ccccc21)c1cccs1,95%
17,CC(C)CC(=O)NCC1(N(C)C)CCCCC1,84%
18,Cn1c(=O)c2c(-c3ccccc3)n3c4ccccc4nc(-c4ccccc4)c3c2n(C)c1=O,82%
19,Cc1ccc(-c2cnc(NCc3ccc(C(F)(F)F)cc3)n2C)cc1,-5% (active)

row,SMILES,survival
1,CCN(Cc1nc(-c2cccc(C)c2)no1)S(=O)(=O)c1ccc(C)cc1,43% (active)
2,CCn1c(C(=O)Nc2ccc(C)cc2C)cc2sc(Cl)cc21,58%
3,CCc1ccccc1NC(=O)Cn1nnc(C(=O)NCc2ccccc2Cl)c1N,20% (active)
4,CC(=O)c1c(C)oc2ccc(NS(=O)(=O)c3ccc(C(C)C)cc3)cc12,78%
5,CC(C)c1nnc(NC(=O)c2nc(SCc3ccc(F)cc3)ncc2Cl)s1,24% (active)
6,Cc1ccc(NC(=O)Nc2ccc3snnc3c2)cc1C,66%
7,CN(C(=O)c1cc2c(=O)oc3ccccc3c2s1)c1ccc(F)cc1,60%
8,COCCCNC(=O)CCCN1C(=O)CCn2nc(-c3cccn3C)cc21,97%
9,O=S(=O)(NC1CCc2ccccc21)c1ccc(S(=O)(=O)N2CCCC2)cc1 (configuration not stated),82%
10,CCOC(=O)c1ccc(N2C(=O)c3n[nH]c(-c4ccco4)c3C2c2cccc(F)c2)cc1 (configuration not stated),12% (active)
11,O=C(NCCC1=CCCCC1)c1ccc2c(c1)N(Cc1ccccc1)C(=O)c1ccccc1S2=O (configuration not stated),70%
12,O=C(CSc1cn(CCNC(=O)c2c(F)cccc2F)c2ccccc12)Nc1ccccc1F,55%
13,Cc1cc(C)cc(C(=O)NCC(c2ccc(N(C)C)cc2)N2CCCC2)c1 (configuration not stated),95%
14,CCOc1cccc2cc(-c3nc4ccc(C(=O)O)cc4[nH]3)c(=O)oc12,69%
15,COc1ccc(C2c3[nH]c4ccccc4c3CCN2C(=O)CCC2CCCC2)cc1 (configuration not stated),95%
16,CC(C)c1ccc(NC(=O)C2CCCN(S(=O)(=O)c3cccc4cccnc34)C2)cc1 (configuration not stated),71%
17,CCN(C(=O)c1oc2ccc(S(=O)(=O)N3CCCCCC3)cc2c1C)c1ccccc1,124%
18,COc1ccc(NC(=O)CCCc2nc(-c3ccco3)no2)c(OC)c1,107%
19,Cc1ccc(-c2nc3c4ccccc4n(Cc4cccc(Cl)c4)c(=O)n3n2)cc1,123%
